Source: PubChem BioAssay
FBPA Giardia inh: qHTS Assay for Inhibitors of Fructose-1,6-bisphosphate Aldolase from Giardia Lamblia | A8B2U2 | Potency, µM (doses to about 59.6 µM), inactives show at the top dose activity, negative = inhibition, actives largely listed as inhibitors | AID 2451, 2010 | 290,000 compounds, 0.71% hits | purified Giardia FBPA; further: potency means the concentration at half of the fitted maximal effect; nearly all actives have a fitted effect of over 55% in size
Target sequence (A8B2U2 whole entry, looked up): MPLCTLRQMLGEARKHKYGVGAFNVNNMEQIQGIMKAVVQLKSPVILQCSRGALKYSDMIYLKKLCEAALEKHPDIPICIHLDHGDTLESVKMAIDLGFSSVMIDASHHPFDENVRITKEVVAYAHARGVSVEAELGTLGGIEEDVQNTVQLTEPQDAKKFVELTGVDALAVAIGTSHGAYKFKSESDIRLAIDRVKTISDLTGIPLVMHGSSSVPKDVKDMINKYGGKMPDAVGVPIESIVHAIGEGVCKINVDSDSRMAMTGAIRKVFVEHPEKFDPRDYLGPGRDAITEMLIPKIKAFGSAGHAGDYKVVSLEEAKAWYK
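40 nM FBPA preincubated 10 min at RT with compound (up to 57.5 uM final), then substrate plus GAPDH/TPI/NAD/arsenate coupling and diaphorase/resazurin added. Fluorescence read after 20 min at RT, 525/598 nm.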
Sm TGR block: qHTS Assay for the Inhibitors of Schistosoma Mansoni Peroxiredoxins; Schistosoma mansoni thioredoxin glutathione reductase (TGR), Q962Y6; purified TGR, DTNB reduction, TNB absorbance 405 nm; Potency, µM (top dose mostly 114 µM), for inactives: at the top dose activity change, negative = inhibition, usual class: inhibitors; 360,000 compounds, 3% hits; AID 485364, 2010; further: potency means the concentration at half of the fitted maximal effect; nearly all actives have a fitted effect of over 60% in size
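TGR 20 nM + NADPH 100 uM (dispensed conc.), cpd preinc 15 min RT; start with NADPH (500 uM addition) then DTNB (15 mM addition). Kinetic TNB absorbance, 405 nm filter. Four-parameter Hill fit across titration.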
Tb PYK inh: qHTS of Trypanosoma Brucei Inhibitors; pyruvate kinase (Trypanosoma brucei), Q57TT1; TbPYK enzyme, Kinase-Glo Plus ATP luminescence, 45 min; Potency, µM (doses to about 76.8 µM), for inactives: top-dose activity, negative = inhibition, actives largely listed as inhibitors; 410,000 compounds, 0.12% hits; AID 624173, 2012; further: potency means the concentration at half of the fitted maximal effect; nearly all actives have a fitted effect of over 50% in size
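Enzyme and substrate buffer are dispensed first and compound is pin-transferred. ADP at 130 uM final then starts the reaction, which runs 45 min at room temperature. Detection reagent is added for 10 min before luminescence is imaged.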
FMDV antiviral: High Throughput Screening for Foot and Mouth Disease Virus Antivirals; FMDV antiviral cell-based qHTS; Potency, µM (doses to about 57.9 µM), for inactives: at the highest dose activity change, negative = inhibition, usual class: inhibitors; 410,000 compounds, 1.2% hits; calls by dose curve; tested in HEK293T cells; further: read-out not given here; potency means the concentration at half of the fitted maximal effect; nearly all actives have a fitted effect of over 45% in size
RE007 growth inh: qHTS Assay for Inhibitors of the HIV-1 protein Vpr; S. pombe RE007 Vpr strain, BacTiter-Glo ATP luminescence, 24 h; Potency, µM (highest dose often 92.2 µM), without a hit: top-dose activity change, negative = less growth, hits mostly inhibitors; 360,000 compounds, 0.21% hits; active means well fitted falling curve with a large enough effect; inconclusive means small, poorly fitted or top-dose-only effect; inactive means no such curve, though single readings can be large or run the other way; further: potency means the concentration at half of the fitted maximal effect; nearly all actives have a fitted effect of over 50% in size
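Fission yeast RE007 carrying one integrated HIV-1 vpr copy, seeded at OD 0.01 in PMG+AL medium with 23 nL pinned compound. Grown 24 h at 30 degrees; viability read by BacTiter-Glo luminescence after 5 min.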
HCMV antiviral: qHTS Assay for inhibitors of the human cytomegalovirus (HCMV); HFF cells, HCMV-luciferase reporter, 72 h; hits give low values; activity change, negative = inhibition, % at 57.5 µM; 410,000 compounds, 4.5% hits; in the data active means activity change below about -60%; inconclusive means no clear call, values can overlap the other calls; inactive means above about -39%
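Compounds were evaluated in HFFs infected with an HCMV luciferase reporter virus (MOI 1 PFU/cell). Luciferase in lysates collected 72 h post infection served as the replication measure.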
Active calls of the source: *; ? = inconclusive; / = no result given; + = active, no number; [ ] = dose if it differs, or a comment. In the library only some 7.7% were active in any assay of this set; here they are far more common. Unless noted, the call rests on the fitted dose curve; in most records, active means well fitted curve in the direction sought with a large enough effect; inconclusive means small, poorly fitted or top-dose-only effect, or another doubt; inactive means no such curve, though single readings can be large; an effect the other way counts as inactive or inconclusive. On the % scale 0 is the no-effect control and ±100 the full control effect.

SMILES | FBPA Giardia inh | Sm TGR block | Tb PYK inh | FMDV antiviral | RE007 growth inh | HCMV antiviral
Cc1ccsc1C(=O)N1CC(=O)Nc2ccccc21 | -5% | 1% | -1% | 9% | 4% | -8
S=c1[nH]nc(-c2cc(-c3ccccc3)n[nH]2)n1/N=C/C(Br)=C/c1ccccc1 | 1% | ? | ? | ? | -12% | -100*
COc1ccc(Oc2ncc3ncc(=O)n(Cc4ccc(F)cc4)c3n2)cc1 | -13% | / | 2% | -21% | / | /
Cc1csc(SCc2nnc(-c3ccccc3Br)o2)n1 | -1% | 0% | 2% | / | -21% | 158
CC1=Nc2cc(C(=O)NC3CCCC3)ccc2Sc2ccc(Br)cc21 | / | -4% | -8% | -24% | / | -76*
Cc1ccc(/C=N/Nc2cccc3cccnc23)c(O)c1 | -17% | 32µM* | -5% | 20% | -16% | 150
Clc1ccc(C2=Nc3cc(Cl)ccc3OC2)cc1 | 0% | -4% | 0% | 0% | -16% | 13
CC(/C=N/n1c(-c2ccncc2)n[nH]c1=S)=C\c1ccco1 | -8% | 32µM* | ? | -11% | -3% | ?
COc1ccc(CC2C(=O)NC(C)C(=O)N(C)C3C(=O)N(C)C(Cc4ccc(O)c(c4)Oc4ccc(cc4)C3O)C(=O)NC(C)C(=O)NC(C)C(=O)N2C)cc1 (centres undefined) | / | / | -3% | ? | 2% | -98*
CCCc1cc(N2CCOCC2)n2ncc(-c3ccccc3)c2n1 | 4% | 1% | -6% | -2% | 9% | -62*
CCC1=[N+](CC(=O)c2ccc(C)cc2)CCn2cccc21 | -5% | / | -6% | 51% | -16% | 3
Cc1cccc(C(=O)Nc2ccc(C(=O)OCc3cc(=O)n4nc(CC(C)C)sc4n3)cc2)c1 | / | 4% | -2% | 30% | / | 38
Fc1ccccc1-c1n[nH]c(=S)n1Cc1ccccc1 | 24% | -2% | ? | -3% | -11% | /
O=C(Nc1ccc(F)cc1)C1CCN(c2nc3ccccc3n3cccc23)CC1 | / | 0% | 0% | -2% | / | -5
Cc1cccc(C)c1OCc1cc(=O)n2c(-c3ccccc3)csc2n1 | / | -3% | -2% | ? | / | -17
CC(=O)c1c(C)c(C)c2n1CCn1c(C)ccc1-2 | ? | 13µM* | -4% | 3% | -21% | -30
Clc1ccc(Nc2nccc3[nH]c(-c4ccccc4)nc23)cc1 | / | / | / | / | / | -6
CCOC(=O)c1c(NC(=O)c2cc3nc(-c4ccc(Br)cc4)cc(C(F)(F)F)n3n2)sc(C(C)=O)c1C | / | -6% | -4% | -15% | / | 7
COc1ccc(C(=O)N/C(=C\c2ccccc2)C(=O)N2CCOCC2)cc1 | / | -1% | 4% | 5% | 5% | -35
CCOC(=O)C1=C(C)NC(C)=C(C(=O)OCC)C1c1ccc(Br)o1 | -15% | -12% | -1% | -30% | 0% | -79*
Cc1cccc(NC(=O)N2CCC3(CC2)Oc2ccccc2C(=O)N3Cc2ccccc2F)c1C | / | -2% | -2% | -8% | / | -35
CCN(C(=O)CN1C(=O)COc2ccc(S(=O)(=O)N3CCCCCC3)cc21)c1cccc(C)c1 | 0% | -2% | -1% | 5% | 0% | -63*
Cc1[nH]n(-c2ccccc2)c(=O)c1C=NCCc1ccccc1 | 0% | / | 5% | 54% | 7% | -39
COc1ccc(CCN(C)Cc2ccc(OC)c(OCc3ccccc3)c2)cc1OC | -21% | 7% | 14% | -24% | -23% | 51
COc1ncc2ncc(=O)n(C3CC3)c2n1 | -1% | / | / | -4% | / | /
SMILES | FBPA Giardia inh | Sm TGR block | Tb PYK inh | FMDV antiviral | RE007 growth inh | HCMV antiviral
CCOC(=O)[C@H]1[C@H]2COc3ccc(OC)cc3[C@@H]2N2C(=O)c3cc(C)ccc3NC(=O)[C@@]12C | / | 0% | -7% | -12% | 11% | -62*
S=c1[nH]nc(-c2cccc(Cl)c2)n1/N=C/c1ccco1 | -5% | 40µM* | ? | -10% | 35% | /
CCOc1ccc(C(=O)OCc2cc(=O)n3nc(C(C)C)sc3n2)cc1 | / | 0% | 1% | -6% | / | -12
Cc1nn(C)c(C)c1CN(C)S(=O)(=O)c1ccc(F)cc1 | 2% | -5% | 0% | 0% | 7% | -34
N#Cc1ccc(CSc2nc3c(c(=O)[nH]2)CCCC3)cc1 | / | -1% | 4% | -22% | / | 9
COc1ccc(Nc2cc(C)c3cc(NC(=O)c4cc(OC)cc(OC)c4)ccc3n2)cc1 | / | 1% | 3% | -5% | / | -77*
COc1cc2c(cc1OC)C(C1c3cc4c(cc3CCN1C)OCO4)OC2=O (centres undefined) | 9% | 6% | 0% | -2% | 0% | 1
CC1CN=C(c2ccc(Cl)cc2)c2c3ccc(C(F)(F)F)cc3[n+]([O-])n21 (centres undefined) | / | / | / | / | / | 5
COc1ccc(CNC(=O)C(=O)NCC(c2cccs2)S(=O)(=O)c2ccc(C)cc2)cc1 (centres undefined) | / | 40µM* | 3% | ? | / | -16
FC(F)(F)c1ccccc1NC(=S)Nc1cccc2cnccc12 | ? | 35µM* | 5% | ? | -22% | -28
COc1ccc(CCN(C)Cc2c(O)ccc3ccccc23)cc1OC | -8% | 1.4µM* | 0% | -24% | -20% | 52
O=C(NCc1ccncc1)c1ccc(N2CCCC2)c([N+](=O)[O-])c1 | 0% | 9% | 4% | -24% | 9% | -62*
CN(C(=O)c1cc2c(s1)-c1ccc(Cl)cc1SC2)c1cccc(C(F)(F)F)c1 | / | 7% | 5% | -12% | / | -16
Cc1cccc(N=Nc2c(C)c(C#N)c(O)[nH]c2=O)c1 | -6% | 10% | -6% | 36% | -10% | ?
O=C(CCCn1ccc2cc(S(=O)(=O)N3CCCC3)ccc21)NCc1ccc(Cl)cc1 | / | 6% | 26% | ? | / | -87*
O=c1[nH]c2ccccc2c(O)c1-[n+]1ccccc1 | -19% | 11% | -6% | -18% | 5% | -26
CCOc1cc(-c2nc3c(c(CC)nn3-c3ccccc3)c3cc(OC)c(OC)cc23)ccc1O | / | 2% | 5% | -21% | / | 15
CCc1ccc2oc(C(=O)Nc3ccccc3OC)cc(=O)c2c1 | / | 2% | 7% | 11% | / | -4
O=C1NC2CCCCN2C12CCN(CCCN1c3ccccc3CCc3ccc(Cl)cc31)CC2 (centres undefined) | / | / | 1% | / | / | /
COc1ccc(N2CCN(c3ccnc4cc(Cl)ccc34)CC2)cc1 | 10% | -5% | 1% | ? | 7% | ?
O=C(O)c1ccccc1-n1ncc2c1/C(=C/c1ccc(Cl)cc1)CC2 | 3% | 14µM* | / | / | / | -19
